We go through 8 molecules from PubChem BioAssay (NCI).

This is part of a sample that, as a whole, favours compounds with a hit. Of some 83,000 tested, about 20% had one in any assay.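 Testing used 96-well plates and a 48-hour single-concentration exposure. Example: -40 means 40% of the starting cells died.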 Values without a mark were called inactive. Active and inactive are the calls of the source. The calls were made as follows: active = growth percent below 10; inactive = the rest.

Test systems include NCI-H23 lung; NCI-H226 lung; NCI-H322M lung; HOP-62 NSCLC; NCI-H460 lung; HOP-92 NSCLC; NCI-H522 lung; A549/ATCC NSCLC; 786-0 renal; COLO 205 colon; DU-145 prostate; K-562 leukemia; MALME-3M melanoma; MDA-MB-231 breast; RXF 393 renal; SF-268 CNS; SF-295 CNS; SF-539 CNS; UACC-257 melanoma; M14 melanoma.
What all share (assay): NCI-60 one-dose screen, 48 h (100 = growth as untreated, 0 = no growth, -100 = all killed)
What all share (details): 10 µM

Consider `Brc1ccc(/C=C/c2n(Cc3ccc4ccccc4c3)c3ccccc3[n+]2Cc2ccc3ccccc3c2)cc1`, for which the growth is -81.9% (active) in the test with NCI-H23 lung; -85% (active) in the test on NCI-H226 lung; 7.28% (active) in the test on NCI-H322M lung; -74.3% (active) with HOP-62 NSCLC; -66.2% (active) with NCI-H460 lung; -89.5% (active) in the test on HOP-92 NSCLC. For the same molecule, the growth with NCI-H522 lung was -84.2% (active); with A549/ATCC NSCLC, 10.4%; in the test with 786-0 renal it was -95.5% (active); in the test with COLO 205 colon, -69.3% (active); in the test with DU-145 prostate it was 3.53% (active); with K-562 leukemia it was -19.3% (active). The growth is -87.8% (active) in the test with MALME-3M melanoma; -95.9% (active) in the test with MDA-MB-231 breast; -83.1% (active) in the test on RXF 393 renal; -38.3% (active) in the test with SF-268 CNS; -65.4% (active) in the test with SF-295 CNS; -98.4% (active) in the test with SF-539 CNS. In addition, the growth with UACC-257 melanoma is -40.3% (active); in the test with M14 melanoma, -31.7% (active).
With `COc1cc(NC(=O)c2cc(-c3ccc(F)cc3F)ccc2O)cc(OC)c1OC`, the growth in the test with NCI-H23 lung was 26.2%; in the test on NCI-H226 lung, 50.9%; in the test with NCI-H322M lung it was 38.4%; in the test with HOP-62 NSCLC, 24%; in the test with NCI-H460 lung it was 22.5%; in the test on HOP-92 NSCLC, -11.8% (active). Moreover, the growth was 7.09% (active) in the test on NCI-H522 lung; 37.1% with A549/ATCC NSCLC; 54% in the test on 786-0 renal; 116% in the test with COLO 205 colon; 34.3% in the test on DU-145 prostate; 14% in the test with K-562 leukemia. In addition, the growth with MALME-3M melanoma was 17.4%; with MDA-MB-231 breast, 47.5%; in the test on RXF 393 renal it was 75.9%; with SF-268 CNS it was 25.9%; with SF-295 CNS, 65.5%; in the test on SF-539 CNS, 50.8%. Moreover, the growth was 55.3% with UACC-257 melanoma and 55.8% in the test on M14 melanoma.
With `O=c1oc2ccc(-c3ccc(F)cc3F)cc2c(=O)n1-c1ccc(F)c(Cl)c1`, the growth with NCI-H23 lung is -49.8% (active); in the test on NCI-H226 lung, -24.8% (active); in the test with NCI-H322M lung, -1.73% (active); in the test with HOP-62 NSCLC, -25.9% (active); in the test on NCI-H460 lung, -0.567% (active); in the test on HOP-92 NSCLC, -22% (active). The growth in the test with NCI-H522 lung was -17.7% (active); in the test on A549/ATCC NSCLC, 8.87% (active); in the test on 786-0 renal it was 7.54% (active); in the test with COLO 205 colon it was 7.64% (active); in the test on DU-145 prostate, 12.6%; with K-562 leukemia it was 3.74% (active). Also, the growth in the test on MALME-3M melanoma is -29.1% (active); in the test with MDA-MB-231 breast, -27.6% (active); with RXF 393 renal, -19.7% (active); in the test with SF-268 CNS it was 2.31% (active); in the test on SF-295 CNS, -80.3% (active); with SF-539 CNS it was -5.14% (active). Moreover, the growth with UACC-257 melanoma was -15.9% (active); in the test with M14 melanoma it was 12.8%.
As for `N#Cc1c(NC(=O)c2ccc(C(O)(C(F)(F)F)C(F)(F)F)cc2)sc2c1CCC(=O)C2`, the growth in the test with NCI-H23 lung was -81% (active); with NCI-H226 lung, -57.2% (active); with NCI-H322M lung, 19.1%; with HOP-62 NSCLC, -17% (active); in the test with NCI-H460 lung it was 7.12% (active); in the test on HOP-92 NSCLC, -55.7% (active). For the same molecule, the growth with NCI-H522 lung is -71.2% (active); in the test on A549/ATCC NSCLC, 9.39% (active); in the test with 786-0 renal, -47.7% (active); with COLO 205 colon, -89.3% (active); in the test with DU-145 prostate it was 15.5%; in the test with K-562 leukemia, -10.8% (active). Besides, the growth in the test with MALME-3M melanoma was -92.5% (active); with MDA-MB-231 breast, -89.7% (active); in the test on RXF 393 renal it was -89% (active); with SF-268 CNS it was -9.56% (active); with SF-295 CNS, -97% (active); in the test on SF-539 CNS it was -96.2% (active). Further, the growth in the test with UACC-257 melanoma was -61.6% (active); with M14 melanoma, -68% (active).
On to `O=C(Nc1nc2ccc([N+](=O)[O-])cc2s1)Nc1cc(Cl)ccc1I`, for which the growth is -53.2% (active) in the test with NCI-H23 lung; -50.9% (active) in the test with NCI-H226 lung; -9.64% (active) in the test with NCI-H322M lung; -44% (active) with HOP-62 NSCLC; -2.31% (active) in the test with NCI-H460 lung; -32.5% (active) with HOP-92 NSCLC. In addition, the growth with NCI-H522 lung is -52.8% (active); in the test with A549/ATCC NSCLC it was -9.31% (active); in the test with 786-0 renal, -49.4% (active); with COLO 205 colon, -98.1% (active); in the test with DU-145 prostate it was 17.3%; in the test with K-562 leukemia it was -5.74% (active). The growth is -41% (active) with MALME-3M melanoma; -37% (active) in the test on MDA-MB-231 breast; -44.8% (active) with RXF 393 renal; 1.99% (active) in the test with SF-268 CNS; -71% (active) in the test on SF-295 CNS; -74.3% (active) in the test on SF-539 CNS. In addition, the growth with UACC-257 melanoma was -36.5% (active); in the test on M14 melanoma, -52.7% (active).
`COc1ccc(CCN2C(=O)/C(=C/c3csc(C#N)n3)SC2=S)cc1OC`: the growth was 38.5% in the test on NCI-H23 lung; 100% with NCI-H226 lung; 101% with NCI-H322M lung; 111% with HOP-62 NSCLC; 98.4% in the test on NCI-H460 lung; -5.19% (active) in the test on HOP-92 NSCLC. Also, the growth in the test with NCI-H522 lung was -66.7% (active); in the test with A549/ATCC NSCLC, 95%; in the test with 786-0 renal it was 21.1%; in the test with COLO 205 colon it was -27.5% (active); with DU-145 prostate, -10.9% (active); in the test on K-562 leukemia it was 1.08% (active). The growth in the test with MALME-3M melanoma is 2.58% (active); in the test on MDA-MB-231 breast it was 95.7%; in the test with RXF 393 renal it was -1.04% (active); in the test on SF-268 CNS, 99.4%; in the test on SF-295 CNS, 98.7%; in the test with SF-539 CNS, -1.47% (active). Also, the growth in the test on UACC-257 melanoma was 13.4%; in the test with M14 melanoma it was 2.13% (active).
`CN1C(=O)/C(=C/c2nccs2)SC1=S`: the growth is 80.8% in the test on NCI-H23 lung; 87.2% in the test on NCI-H226 lung; 83.7% in the test with NCI-H322M lung; 111% with HOP-62 NSCLC; 91% with NCI-H460 lung; 92.4% with HOP-92 NSCLC. Also, the growth in the test with NCI-H522 lung was 77.7%; with A549/ATCC NSCLC it was 98.5%; with 786-0 renal, 105%; in the test with COLO 205 colon it was 119%; in the test with DU-145 prostate, 91.2%; in the test on K-562 leukemia, 66.8%. In addition, the growth is 82.1% in the test with MALME-3M melanoma; 87.5% in the test on MDA-MB-231 breast; 103% with RXF 393 renal; 104% in the test on SF-268 CNS; 93.2% in the test with SF-295 CNS; 95.4% in the test with SF-539 CNS. In addition, the growth was 85.4% in the test with UACC-257 melanoma and 87.2% with M14 melanoma.
Consider `O=C(NC(=S)N1CCN(c2ncnc3c2cnn3-c2ccccc2)CC1)c1ccc(Cl)cc1`, for which the growth was 55.5% in the test with NCI-H23 lung; 52.3% with NCI-H226 lung; 66.8% with NCI-H322M lung; -2.01% (active) with HOP-62 NSCLC; 53.3% in the test on NCI-H460 lung; 14.7% with HOP-92 NSCLC. For the same molecule, the growth is 38% in the test with NCI-H522 lung; 54.3% in the test with A549/ATCC NSCLC; 27.8% with 786-0 renal; 77.4% with COLO 205 colon; 81.1% in the test with DU-145 prostate; 61.5% in the test on K-562 leukemia. The growth in the test on MALME-3M melanoma is 56.1%; in the test with MDA-MB-231 breast, 57.1%; in the test with RXF 393 renal, 43.1%; in the test with SF-268 CNS, 41.2%; in the test on SF-295 CNS, 34.2%; with SF-539 CNS, 11.2%. Also, the growth in the test on UACC-257 melanoma is 83.8%.
